Laboratory results published in PubChem BioAssay AID1159580 (chemical genetic matrix, 2015).
“And” between values parts separate entries of the source, which are not always exact repeats. Identical values can stand only once. The campaign covered roughly 5,500 compounds. About 2,000 (36%) were called active. About 18% were inconclusive and are not listed. No stated cut-off is given here; in the data, active means normalized growth mostly below about 0.91 (no sharp cut-off); inconclusive means no clear call, values can overlap the other calls; inactive means mostly above about 0.92. Some of the results follow.

Assay: chemical genetic growth profiling, strain panel (AID 1159580);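 further: tested at 20 µM; growth read once vehicle control cultures reached saturation at 30 °C; 1 = growth at the plate median or of vehicle wells; lower values mean less growth of the strain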
Settings: S. cerevisiae deletion strains, growth OD

Measured: normalized growth

Oc1ccc(Cl)cc1Cc1cc(Cl)ccc1O
active: locus YAL013W, strain DEP1, hits give low values 0.0573 | locus YAL021C, strain ccr4, hits give low values 0.0695 | locus YAL026C, strain drs2, hits give low values 0.0747 | locus YAL030W, strain snc1, hits give low values 0.0569 | locus YBL061C, strain skt5, hits give low values 0.0645 | locus YBR009C, strain hhf1, hits give low values 0.0651 | locus YBR021W, strain FUR4, hits give low values 0.253 | locus YBR023C, strain chs3, hits give low values 0.07 | locus YBR171W, strain sec66, hits give low values 0.124 | locus YBR229C, strain ROT2, hits give low values 0.0685 | locus YBR231C, strain swc5, hits give low values 0.0629 | locus YBR279W, strain paf1, hits give low values 0.0982 | locus YCL011C, strain gbp2, hits give low values 0.0575 | locus YCL016C, strain dcc1, hits give low values 0.0745 | locus YCL029C, strain bik1, hits give low values 0.0624 | locus YCL061C, strain MRC1, hits give low values 0.107 | locus YCL069W, strain vba3, hits give low values 0.0848 | locus YCR088W, strain abp1, hits give low values 0.0882 | locus YDL005C, strain med2, hits give low values 0.0747 | locus YDL035C, strain GPR1, hits give low values 0.0712 | locus YDL040C, strain nat1, hits give low values 0.0791 | locus YDL074C, strain BRE1, hits give low values 0.092 | locus YDL101C, strain DUN1, hits give low values 0.0631 | locus YDL134C, strain PPH21, hits give low values 0.0596 | locus YDL185W, strain tfp1, hits give low values 0.0573 | locus YDL192W, strain arf1, hits give low values 0.0725 | locus YDR001C, strain nth1, hits give low values 0.107 | locus YDR069C, strain doa4, hits give low values 0.0709 | locus YDR101C, strain arx1, hits give low values 0.0668 | locus YDR137W, strain rgp1, hits give low values 0.0823 | locus YDR150W, strain NUM1, hits give low values 0.141 | locus YDR159W, strain sac3, hits give low values 0.0887 | locus YDR162C, strain NBP2, hits give low values 0.0492 | locus YDR195W, strain ref2 0.12 | locus YDR297W, strain sur2, hits give low values 0.0586 | locus YDR318W, strain mcm21, hits give low values 0.0649 | locus YDR334W, strain swr1, hits give low values 0.0861 | locus YDR335W, strain msn5, hits give low values 0.0832 | locus YDR388W, hits give low values 0.0554 | locus YDR392W, strain spt3, hits give low values 0.0992 | locus YDR502C, strain sam2, hits give low values 0.0624 | locus YEL003W, strain gim4, hits give low values 0.0565 | locus YEL037C, strain rad23, hits give low values 0.271 | locus YEL061C, strain CIN8 (second series), hits give low values 0.0757 | locus YEL061C, strain CIN8, hits give low values 0.0536 | locus YER015W, strain faa2, hits give low values 0.0622 | locus YER016W, strain bim1, hits give low values 0.0644 | locus YER110C, hits give low values 0.0746 | locus YER111C, strain swi4, hits give low values 0.0777 | locus YER155C, strain BEM2 (second series), hits give low values 0.109 | locus YER155C, strain BEM2, hits give low values 0.0649 | locus YER167W, strain BCK2, hits give low values 0.0527 | locus YFR010W, strain ubp6, hits give low values 0.185 | locus YGL078C, strain dbp3, hits give low values 0.0765 | locus YGL086W, strain mad1, hits give low values 0.0581 | locus YGL167C, strain pmr1, hits give low values 0.0782 | locus YGL173C, strain kem1, hits give low values 0.101 | locus YGL227W, strain vid30, hits give low values 0.0709 | locus YGL240W, strain doc1, hits give low values 0.08 | locus YGL248W, strain PDE1, hits give low values 0.0764 | locus YGL253W, strain hxk2, hits give low values 0.0817 | locus YGR078C, strain PAC10, hits give low values 0.0754 | locus YGR135W, strain pre9, hits give low values 0.0765 | locus YGR229C, strain SMI1, hits give low values 0.0636 | locus YGR252W, strain gcn5, hits give low values 0.146 | locus YHR013C, strain ard1, hits give low values 0.109 | locus YHR027C, strain rpn1, hits give low values 0.0641 | locus YHR030C, strain SLT2, hits give low values 0.0512 and 0.0939 | locus YHR079C, strain IRE1 (second series), hits give low values 0.0561 | locus YHR079C, strain IRE1, hits give low values 0.102 | locus YHR094C, strain hxt1, hits give low values 0.0607 | locus YHR129C, strain ARP1, hits give low values 0.0651 | locus YHR142W, strain chs7, hits give low values 0.0876 | locus YHR200W, strain rpn10, hits give low values 0.0673 | locus YIL066C, strain RNR3, hits give low values 0.0647 | locus YIL073C, strain SPO22, hits give low values 0.114 | locus YIL125W, strain kgd1, hits give low values 0.0642 | locus YIR030C, strain dcg1, hits give low values 0.0657 | locus YJL092W, strain hpr5, hits give low values 0.111 | locus YJL095W, strain BCK1 (second series), hits give low values 0.057 | locus YJL095W, strain BCK1, hits give low values 0.0553 and 0.0954 | locus YJL115W, strain asf1, hits give low values 0.201 | locus YJL129C, strain trk1, hits give low values 0.0878 | locus YJL134W, strain LCB3, hits give low values 0.0583 | locus YJL154C, strain vps35, hits give low values 0.0851 | locus YJL164C, strain tpk1, hits give low values 0.0647 | locus YJL166W, strain qcr8, hits give low values 0.0615 | locus YJL168C, strain set2, hits give low values 0.0792 | locus YJL187C, strain SWE1 (second series), hits give low values 0.0719 | locus YJL187C, strain SWE1, hits give low values 0.0599 | locus YJR043C, strain POL32, hits give low values 0.0779 | locus YJR066W, strain TOR1, hits give low values -0.000659
